Measured values from PubChem BioAssay AID1565 (Sanford-Burnham Center for Chemical Genomics, 2009).
Out of some 290,000 compounds screened, about 3,200 (1.1%) were called active. Cut-off read from the data, not from the text of the source: active = inhibition above about 60%; inactive = the rest. What follows is part of a selection rich in actives, with near analogues and random picks from the rest.

molecular target: Phosphoethanolamine/phosphocholine phosphatase (Homo sapiens) (UniProt Q8TCT1); experiment: PubChem AID 1565; conditions: recombinant PHOSPHO1, absorbance phosphatase assay; at 13.3 µM; stronger effect = higher value
Sequence (Q8TCT1 whole entry, looked up): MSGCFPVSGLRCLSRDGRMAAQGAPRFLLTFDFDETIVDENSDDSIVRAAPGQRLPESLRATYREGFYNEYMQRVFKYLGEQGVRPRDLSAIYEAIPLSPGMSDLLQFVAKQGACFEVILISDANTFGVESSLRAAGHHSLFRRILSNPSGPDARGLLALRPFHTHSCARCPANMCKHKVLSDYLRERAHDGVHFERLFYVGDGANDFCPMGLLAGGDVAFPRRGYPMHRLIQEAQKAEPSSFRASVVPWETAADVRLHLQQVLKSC

| Compound | inhibition |
| --- | --- |
| Cc1cc(-c2ccc(C)c(S(=O)(=O)Nc3ccc(S(N)(=O)=O)cc3)c2)on1 | 44.5% (inactive) |
| COc1ccc(OC)c(CNC(=O)Cn2nc(C)c3c(C)n(-c4ccc(C)cc4)nc3c2=O)c1 | 24% (inactive) |
| Cc1c(CCC(=O)N[C@@H](CC(C)C)C(=O)O)c(=O)oc2c(C)c3oc4c(c3cc12)CCCC4 | 31.6% (inactive) |
| COc1ccc(N2C(=O)CC(Sc3n[nH]c(-c4ccc(C)cc4)n3)C2=O)cc1 (configuration not stated) | 10.2% (inactive) |
| COc1ccc(CNC(=O)C(NS(=O)(=O)c2cccc3nsnc23)C(C)C)cc1 (configuration not stated) | 59.8% (inactive) |
| O=C(c1cccc([N+](=O)[O-])c1)N1CCN(Cc2ccccc2)CC1 | 18.4% (inactive) |
| CC(C)(C)SCCSC1=CC(=O)CC(c2ccccc2)C1 (configuration not stated) | 14.1% (inactive) |
| Cc1ccc(NC(=O)C2CC2c2ccccc2)cc1 (configuration not stated) | 39.5% (inactive) |
| COc1ccc(C2NC(=O)N(C)C(C)=C2[N+](=O)[O-])cc1 (configuration not stated) | 14.1% (inactive) |
| N#CCSc1nc2ccc(N3CCOCC3)cc2c(=O)n1CCc1ccccc1 | 81.7% (active) |
| CCc1ccc(NC2Nc3cc(C)nn3S2)cc1 (configuration not stated) | -1% (inactive) |
| Cc1ccc2[nH]c(=O)c(CC(=O)O)c(-c3ccccc3)c2c1 | 7.8% (inactive) |
| CCOC(=O)Cc1csc(SCc2cc(=O)oc3cc(O)ccc23)n1 | -13.2% (inactive) |
| CC(=O)Nc1ccc(N2C(=O)CC(Sc3nccc(C)n3)C2=O)cc1 (configuration not stated) | 19.2% (inactive) |
| COc1cccc2cc(C(=O)NCc3ccc(C)cc3)c(=N)oc12 | 37.7% (inactive) |
| COc1ccc(CCNC(=O)CN(C)S(=O)(=O)c2ccc3nc(C)sc3c2)cc1OC | 3.8% (inactive) |
| COc1ccc(-c2nnc(SC(=O)N3c4ccccc4Sc4ccccc43)o2)cc1 | 81.1% (active) |
| Cc1ccc(NC(=O)CN2C(=O)NC(C)(c3ccc(Cl)cc3)C2=O)c(Br)c1 (configuration not stated) | 27.9% (inactive) |
| COCCNC(=O)c1ccc2nc(Cc3ccc(OC)c(OC)c3)oc2c1 | -8.2% (inactive) |
| O=C(c1cccc(F)c1)N1CCC(O)(c2cccnc2)CC1 | 36.6% (inactive) |
| O=C(O)CSCC(=O)Nc1ccc(C(F)(F)F)cc1 | 46.4% (inactive) |
| Oc1ccc(C2Nc3cccc4cccc(c34)N2)cc1 | 14.1% (inactive) |
| Cn1cc(Cl)c(C(=O)NNC(=S)Nc2cccc(Cl)c2)n1 | -35.3% (inactive) |
| N=c1c2c3c(sc2ncn1N)CCCC3 | 24.8% (inactive) |
| Cc1cccc(N(C)C(=O)c2cc(S(=O)(=O)N3CCCCC3)c[nH]2)c1 | 25.4% (inactive) |
| CCc1cc(-c2n[nH]c(=S)n2CC(C)C)cs1 | -17% (inactive) |

| Compound | inhibition |
| --- | --- |
| O=C(CSc1nnc(-c2ccco2)n1CC1CCCO1)c1ccccc1 (configuration not stated) | 69.4% (active) |
| CC1CCN(C(=O)Cn2nnnc2CN2CCOCC2)CC1 | 47.5% (inactive) |
| Cc1ccc(NC(=O)C2CCCN2C(=O)OCc2ccccc2)cc1C (configuration not stated) | 22.6% (inactive) |
| CCOc1ccc(/C(O)=C2\C(=O)C(=O)N(c3ccc(OC)cc3)C2c2ccccc2[N+](=O)[O-])cc1 (configuration not stated) | 60.8% (active) |
| CCCCCn1c(=O)[nH]c2cc(C(=O)NCCCN3CCCCC3C)ccc2c1=O (configuration not stated) | 26.1% (inactive) |
| CCS(=O)(=O)NCCc1ccc(OC)c(OC)c1 | -2.4% (inactive) |
| CCOC(=O)c1ccc(Nc2cc(C)nc3nc(C)nn23)cc1 | -1.2% (inactive) |
| COc1cccc(CNC(=O)C2CCCN(c3ncnc4c3nc3n4CCCCC3)C2)c1 (configuration not stated) | -55.9% (inactive) |
| CCOc1ccc(OCc2ccc(C(=O)N(C)c3ccccc3)o2)cc1 | 18.7% (inactive) |
| Cc1ccc(OCC(=O)NCCCNC(=O)c2ccco2)cc1C | 16% (inactive) |
| Cc1ccc(C(=O)c2c(NC(=O)c3ccncc3)sc3c2CCCC3)cc1 | 9.7% (inactive) |
| CCOC(=O)c1sc(=S)n2c1[nH]c(=O)c1ccc(C(=O)OC)cc12 | 98.7% (active) |
| CCOC(=O)c1cc(S(=O)(=O)NCCc2ccc(OC)c(OC)c2)cn1C | 69.7% (active) |
| CCOc1ccc2c(c1)c(=O)c(S(=O)(=O)c1ccc(C)cc1)cn2CC | 47.5% (inactive) |
| CCCCSc1nnc(-c2ccc(C)cc2)o1 | 1.3% (inactive) |
| Cc1ccc(C(=O)Nc2nnc(C3=COCCO3)o2)cc1C | -32.7% (inactive) |
| Cc1nn(C)cc1CNC(=O)Nc1ccc(Cl)cc1 | 8% (inactive) |
| CCOc1ccc(C(C)=O)cc1CSc1nnc(-c2ccncc2)n1CCOC | -31.5% (inactive) |
| C/C(CC(=O)NCc1ccc(Cl)cc1)=N\NC(=O)COc1ccc(C)cc1Br | 41.6% (inactive) |
| COc1cc2[nH]c(=S)n(Cc3ccc(C)o3)c(=O)c2cc1OC | 69.6% (active) |
| COC(=O)c1cccc(N2C(=O)C3C4C=CC(CC4)C3C2=O)c1 (configuration not stated) | 37.1% (inactive) |
| Cc1ccccc1N1CCN(C2CCCN(C(=O)c3cn4c(C)cccc4n3)C2)CC1 (configuration not stated) | 22.3% (inactive) |
| CC(C)c1ccc(S(=O)(=O)N2CCN(C(=O)c3ccc(N4CCCC4)c([N+](=O)[O-])c3)CC2)cc1 | 14.7% (inactive) |
| CCN(CC(=O)NCc1cccs1)C(=O)c1cccc(S(=O)(=O)Nc2ccccc2OC)c1 | 60.6% (active) |
| COc1cccc(NCCC(=O)c2cccc([N+](=O)[O-])c2)c1 | 22.6% (inactive) |
| Cc1n[nH]c(=S)n1/N=C/c1ccc(Br)o1 | 99.1% (active) |

| Compound | inhibition |
| --- | --- |
| COc1ccc(-c2nnc(SCc3cccnc3)o2)cc1 | -4.4% (inactive) |
| O=C(Nc1ccncc1)c1ccc([N+](=O)[O-])cc1Cl | 15.6% (inactive) |
| Cc1occc1C(=O)N/N=C/c1ccc(-c2cccc([N+](=O)[O-])c2)o1 | 40.3% (inactive) |
| CCNC(=O)CCc1nc(-c2ccc(C)cc2)no1 | 12.3% (inactive) |
| Oc1c(C(c2ccccn2)N2CCOCC2)ccc2cccnc12 (configuration not stated) | 92.7% (active) |
| O=C(CCN1C(=O)C2C3CCC(C3)C2C1=O)Nc1ccc(Cl)cc1Cl (configuration not stated) | 26.6% (inactive) |
| Cc1ccc(NC(=O)CSc2sc3c(O)cc(=O)[nH]c3c2C#N)cc1C | 19.4% (inactive) |
| CSc1ccc(/C=N\NC(=O)COc2ccc(Cl)cc2Br)cc1 | -15.7% (inactive) |
| CCOc1ccc(NC(=O)CCC(=O)NNC(=O)NC2CCCCC2)cc1 | -0.6% (inactive) |
| Cc1cc(NC(=O)CSc2nnc(Nc3ccccc3F)s2)no1 | -3.4% (inactive) |
| Cc1cccc(-c2noc(-c3ccc(F)cc3)n2)c1 | -3.7% (inactive) |
| COCCOC(=O)c1sc(=S)n(CCOC)c1N | 76.4% (active) |
| Cc1ccc(C(=O)Nc2nnc(-c3cccs3)s2)cc1C | 60.1% (active) |
| COCCCC1CCN(C(=O)C2CCC(=O)N(C3CCCCCC3)C2)CC1 (configuration not stated) | 26.5% (inactive) |
| O=C(C[C@H]1C(=O)N(c2ccc(F)c(F)c2)C[C@@H]1Cc1ccccc1)Nc1ccccc1 | -7.3% (inactive) |
| N#Cc1ccccc1-n1c(N)c(C(=O)N2CCCC2)sc1=S | -13.6% (inactive) |
| O=C(CNC(=O)c1ccc(-c2ccccc2)cc1)OCc1ccc(Cl)cc1 | 9.5% (inactive) |
| Cc1cccc(NC(=O)c2nnn(-c3cccc(C(F)(F)F)c3)c2N)c1 | 11.4% (inactive) |
| CCn1cc(CCC(=O)NCc2ccc(F)cc2)c2ccccc21 | 38.1% (inactive) |
| COc1ccc(Cl)cc1NC(=O)CN(C)C(=O)CCCc1c[nH]c2ccccc12 | 9.8% (inactive) |
| COc1ccccc1NC(=O)C1CCCN1S(=O)(=O)c1ccc(Cl)cc1 (configuration not stated) | 0% (inactive) |
| Cc1cccc(CNS(=O)(=O)c2ccc(-c3cnc(C4CC4)o3)cc2)c1 | 32.9% (inactive) |
| O=C(CSCc1cccs1)N1CCCC1 | 31% (inactive) |
| O=C(CSc1nnc(-c2cnccn2)n1Cc1ccco1)c1ccc(Cl)c(Cl)c1 | 85.4% (active) |
| Cc1cc(C)n2nc(CNS(=O)(=O)c3c(F)c(F)c(F)c(F)c3F)nc2n1 | 64.9% (active) |
| Cc1cccc(N=C2NN=C(c3c[nH]c4ccccc34)CS2)c1 | -2% (inactive) |

| Compound | inhibition |
| --- | --- |
| O=C(C1CC(=O)N(c2ccc(F)cc2)C1)N1CCN(c2ccccc2)CC1 (configuration not stated) | 42.6% (inactive) |
| CC1CC(C)CN(c2ccc(S(=O)(=O)N3CCOCC3)cc2)C1 (configuration not stated) | 33.4% (inactive) |
| CC1(C)Oc2ccc3ccc(=O)oc3c2/C(=C/NCCO)C1=O | 87% (active) |
| Cc1ccc(C)c(NC(=S)NNC(=S)Nc2ccc(C(C)C)cc2)c1 | -6.1% (inactive) |
| Cc1nc(SCC(=O)N2CCc3ccccc3C2)c2c(C)c(C)sc2n1 | 9.7% (inactive) |
| Cc1ccc(OCc2n[nH]c(=S)n2-c2ccc(C)cc2)cc1 | -0.8% (inactive) |
| N#C/C=C/N1CCN(Cc2ccc3c(c2)OCO3)CC1 | 15.6% (inactive) |
| Cc1ccc(C(=O)N2CCC(n3nccc3NC(=O)Nc3cccc(F)c3)CC2)cn1 | 64% (active) |
| CCOC(=O)Cc1csc(NC(=O)CSc2nnc(-c3cccnc3)n2Cc2ccco2)n1 | 17.3% (inactive) |
| CCCOc1cccc(C(=O)Nc2ccccc2C(=O)N2CCN(C)CC2)c1 | 24% (inactive) |
| O=C(CSc1nnc(-c2cccnc2)n1Cc1ccco1)c1ccc(Cl)cc1 | 79.6% (active) |
| CCOc1ccccc1N1CCN(C(=O)c2ccc3[nH]c(C)c(C)c3c2)CC1 | 18.1% (inactive) |
| O=C(NCc1cccnc1)C12CC3CC(CC(C3)C1)C2 | 32.6% (inactive) |
| COc1cccc(NC(=O)CCNS(=O)(=O)c2ccc3c(c2)oc(=O)n3C)c1 | 59.6% (inactive) |
| S=c1[nH]cc(-c2ccc(Cl)cc2)n1-c1ccccc1 | 69.5% (active) |
| CC(=O)c1ccc(OCCN2CCOCC2)cc1 | -11.5% (inactive) |
| CCCOC1CCCN(Cc2cn(C)nc2-c2ccccc2F)C1 (configuration not stated) | 60.1% (active) |
| COC(=O)c1sccc1NC(=O)CC1C(=O)NCCN1C(=O)Nc1ccc(F)cc1F (configuration not stated) | 31.6% (inactive) |
| Cc1ccc(-n2c(C)cc(/C=N/Nc3ccc([N+](=O)[O-])cn3)c2C)c(C)c1 | 98.7% (active) |
| COc1ccc(CCNC(=O)CN2C(=O)CCSc3ccccc32)c(OC)c1 | 6.9% (inactive) |
| CCCNC(=O)COc1coc(CN2CCN(Cc3ccccc3)CC2)cc1=O | 36% (inactive) |
| O=S(=O)(/C=C/c1ccccc1)N1CCNCC1 | 37% (inactive) |
| COC(=O)c1ccc(NC(=O)CSc2nc(N)c(NC(=O)c3ccc(Br)o3)c(=O)[nH]2)cc1 | 42.8% (inactive) |
| FC(F)(F)c1cccc(Cc2noc(CN3CCC(N4CCCCC4)CC3)n2)c1 | 51.8% (inactive) |
